Several values for one entry are separate records, joined by “and”; a condition that tells them apart may be missing. Equal entries are not always repeated. Activity calls are given as the source filed them.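 Rule for the calls, unless noted: active = compounds killing one labelled cell type while sparing the other, by normalised counts and ratio limits, not self-fluorescent; inactive = the rest.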
Assays:
[1] = differential killing of epithelial or mesenchymal cells, primary screen, imaging, PC-3E GFP, TEM4-18 mCherry, co-culture (AID 1345086); conditions: imaging cell counts, at 1 µM; for red/green cell ratio (normalised): actives lie on both sides, counts scaled to control wells, 1 = unselective;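 for all read-outs here: cells exposed to compound for 72 h before imaging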;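 for red/green cell ratio (normalised): normalised mesenchymal count divided by normalised epithelial count so high means epithelial killing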
[2] = polyglutamine-triggered caspase-3 activation inhibitors, cell-based (AID 1583); conditions: polyglutamine-induced caspase-3 activation, cell assay; stronger effect = higher value;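 tested at 10 µM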
[3] = suppressors of polyQ aggregation in yeast, 75Q-TubU reporter (AID 1593); conditions: Yeast 75Q polyglutamine aggregation reporter
[4] = liver-stage malaria parasite growth inhibition, primary screen, cell-based, HepG2, luciferase luminescence, HepG2 viability (AID 624349; in the data active = parasite load remaining mostly below about 12%, no sharp cut-off; inactive = mostly above about 10%;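 note: 100% = mean of DMSO negative control wells on the same plate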); conditions: P. berghei liver stage in HepG2, luciferase luminescence, concentration not given here; parasite load remaining: stronger effect = lower value; viability: measured here: HepG2 viability without parasites
[5] = measured here: epithelial PC-3E GFP cell survival
[6] = measured here: mesenchymal TEM4-18 mCherry cell survival

SMILES	red/green cell ratio (normalised) [1]	normalised cell number [1, 5]	normalised cell number [1, 6]	inhibition [2] [%]	score [3]	parasite load remaining [4]	viability [4] [%]
COc1ccc(/C=C/C(=O)O)cc1OC	0.97 (inactive) and 0.98 (inactive)	0.93 and 1	0.91 and 0.98	–	–	–	–
O=C(/C=C/c1ccc(O)cc1)c1ccccc1O	0.93 (inactive)	1.02	0.94	–	–	–	–
COc1ccc(/C=C/C(=O)c2cc(O)ccc2O)cc1	0.92 (inactive)	1.12	1.03	–	–	–	–
COc1ccc(/C=C/C(=O)c2ccc(O)cc2O)cc1	1.07 (inactive)	0.93	0.99	–	–	–	–
CC(=O)O[C@@H]1CC2C(C)(C)[C@H](O)C=C[C@]2(C)C2CC[C@@]3(C)[C@H](c4ccoc4)OC(=O)C4OC43[C@@]21C (some centres not stated)	1.02 (inactive)	1.17	1.19	–	–	–	–
Cc1cc(O)c(C=O)c2c1C(=O)Oc1c(COC(=O)/C=C/C(=O)O)c(O)c(C(=O)O)c(C)c1O2	1.12 (inactive)	1.12	1.25	–	–	–	–
CC(=O)O[C@@H]1CC2C(C)(C)C(=O)C3OC3[C@]2(C)C2CC[C@@]3(C)[C@H](c4ccoc4)OC(=O)C4OC43[C@@]21C (some centres not stated)	1.04 (inactive)	1.01	1.05	–	–	–	–
O=C(O)c1ccc2c(c1)OCO2	1.05 (inactive)	1	1.05	–	–	–	–
COc1cc(O)c(C(=O)/C=C/c2ccc(O)c(OC)c2)c(OC)c1	0.93 (inactive)	1.1	1.02	–	–	–	–
COc1ccc2oc3ccccc3c(=O)c2c1	0.95 (inactive)	1.2	1.14	–	–	–	–
COc1ccc([C@H]2COc3c(ccc(O)c3OC)C2)c(OC)c1O	0.9 (inactive)	0.99	0.9	–	–	–	–
COc1ccc(-c2cc(=O)c3c(OC)c(OC)c(OC)cc3o2)cc1OC	1.21 (inactive)	0.9	1.08	–	–	–	–
CC(=O)Oc1cc(OC(C)=O)c2c(c1)O[C@H](c1ccc(OC(C)=O)c(OC(C)=O)c1)[C@@H](OC(C)=O)C2	0.85 (inactive)	0.98	0.84	–	–	–	–
COc1ccc(-c2cc(=O)c3c(O)cc(OC)c(OC)c3o2)c(OC)c1	1.02 (inactive)	0.97	0.99	–	–	–	–
CC(=O)Oc1ccc2c(c1C(C)C)CCC1C(C)(C)CCC[C@]21C (some centres not stated)	0.8 (inactive)	1.07	0.86	–	–	–	–
O=c1cc(-c2ccc(O)cc2)oc2ccc(O)cc12	1 (inactive)	0.97	0.97	–	–	–	–
CC(=O)Oc1cc2c(c(C)c1OC(C)=O)CC=C1[C@@]2(C)CC[C@@]2(C)C3C[C@](C)(C(=O)O)CC[C@]3(C)CC[C@]12C (some centres not stated)	0.58 (inactive)	1.06	0.62	–	–	–	–

SMILES	red/green cell ratio (normalised) [1]	normalised cell number [1, 5]	normalised cell number [1, 6]	inhibition [2] [%]	score [3]	parasite load remaining [4]	viability [4] [%]
COc1cc2oc3cc(OC)c(OC)c(CC=C(C)C)c3c(=O)c2c(OC)c1CC=C(C)C	0.95 (inactive)	1.02	0.97	–	–	–	–
CC1(C)C(=O)[C@@H]2C[C@@]3(O)C4=CC(=O)O[C@@H](c5ccoc5)[C@]4(C)CCC3C(C)(C2=O)[C@H]1CC(=O)O (some centres not stated)	1 (inactive)	1.01	1.01	–	–	–	–
C#CCCCCCCCCCCCc1ccco1	0.97 (inactive)	1.01	0.98	–	–	–	–
CC(=O)OCC(OC(C)=O)C(OC(C)=O)C(OC(C)=O)C(OC(C)=O)C(COC(C)=O)OC(C)=O (configuration not stated)	1.06 (inactive)	0.99	1.05	–	–	–	–
CC(C)CC(NC(=O)CCN)C(=O)O (configuration not stated)	1.07 (inactive)	1.22	1.31	1.74	1.04	–	–
CC1(C)C2CC[C@]3(C)C(C(=O)C=C4[C@H]5C[C@@](C)(C(=O)O)CC[C@]5(C)CC[C@]43C)[C@@]2(C)CC[C@@H]1O (some centres not stated)	1.07 (inactive)	1.03	1.11	-22.8	2.14	–	–
CC(=O)N1CCCC1C(=O)O (configuration not stated)	0.79 (inactive)	1.3	1.03	–	–	194% (inactive)	68.3
CC(=O)[C@@]1(O)CCC2C3C=C(Cl)C4=CC(=O)[C@@H]5CC5[C@]4(C)C3CC[C@@]21C (some centres not stated)	0.82 (inactive)	1.07	0.88	39.2	0.81	143% (inactive)	89.2
CCCC(=O)Nc1ncnc2c1ncn2C1O[C@@H]2COP(=O)(O)O[C@H]2[C@H]1OC(=O)CCC (some centres not stated)	0.94 (inactive)	0.93	0.88	-71.1	1.26	129% (inactive)	95
NC[C@H]1O[C@H](O[C@H]2C(O[C@@H]3O[C@H](CO)[C@@H](O)[C@H]3O)[C@@H](O)[C@H](N)C[C@@H]2N)[C@H](N)[C@@H](O)[C@@H]1O (some centres not stated)	0.87 (inactive)	1.26	1.1	-18.6	1.41	166% (inactive)	89
C=C(C)[C@H]1CC=C(C(=O)O)CC1	0.84 (inactive)	1.08	0.92	10.7	0.26	101% (inactive)	69.4
COc1ccc(-c2cc(=O)c3c(O)cc(O[C@@H]4O[C@H](CO[C@H]5O[C@H](C)[C@@H](O)[C@H](O)[C@@H]5O)[C@@H](O)[C@H](O)[C@H]4O)cc3o2)cc1O	0.86 (inactive)	1.13	0.98	25.9	2.29	42.5% (inactive)	98.3
CCCCC(=O)O[C@]1(C(=O)CO)[C@@H](C)CC2C3CCC4=CC(=O)C=C[C@]4(C)[C@@]3(F)C(O)C[C@@]21C (some centres not stated)	1.42 (inactive)	0.8	1.14	–	–	94.9% (inactive)	71
CC(C)(C)NC[C@@H](O)COc1nsnc1N1CCOCC1	1.2 (inactive)	0.88	1.05	6.36	1.66	198% (inactive)	72.4
C1CCN2C[C@H]3C[C@H](CN4CCCC[C@@H]34)[C@H]2C1	1.01 (inactive)	1.18	1.19	-43.7	1.18	–	–
CC(CCC(=O)O)[C@H]1CCC2C3CC[C@@H]4C[C@H](O)CC[C@]4(C)C3CC[C@@]21C (some centres not stated)	0.99 (inactive)	0.91	0.89	–	–	32.1% (inactive)	67.3
CC1(C)C2CC[C@]3(C)C(C(=O)C=C4[C@@H]5C[C@@](C)(C(=O)O)CC[C@]5(C)CC[C@]43C)[C@@]2(C)CC[C@@H]1O (some centres not stated)	0.98 (inactive)	0.92	0.89	22.2	2.09	94.2% (inactive)	71
